Most compounds without a hit are left out; they make up all but 9% or so of the library.
HPGD inh – qHTS Assay for Inhibitors of HPGD (15-Hydroxyprostaglandin Dehydrogenase) | 15-hydroxyprostaglandin dehydrogenase [NAD(+)] (Homo sapiens), P15428 | purified HPGD, NADH fluorescence kinetic, PGE2 substrate | Potency, µM, hits mostly inhibitors | 4.3% of 150,000 active | AID 894, 2007
Target sequence (P15428 whole entry, looked up): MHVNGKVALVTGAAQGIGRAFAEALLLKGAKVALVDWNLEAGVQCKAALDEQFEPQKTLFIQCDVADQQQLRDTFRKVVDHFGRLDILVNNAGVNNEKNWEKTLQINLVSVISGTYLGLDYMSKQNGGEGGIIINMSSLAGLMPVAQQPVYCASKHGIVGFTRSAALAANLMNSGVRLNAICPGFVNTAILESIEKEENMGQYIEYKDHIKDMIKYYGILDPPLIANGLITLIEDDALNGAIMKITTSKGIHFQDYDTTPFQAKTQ
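20 nM HPGD preincubated 15 min at room temperature with compound in 50 mM Tris-HCl pH 8, 0.01% Tween 20. Started with 1 mM NAD+ and 30 uM prostaglandin E2; NADH fluorescence (360/450 nm) read 5 times over 30-s intervals, last minus first.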
ALDH1A1 block – qHTS Assay for Inhibitors of Aldehyde Dehydrogenase 1 (ALDH1A1) | Aldehyde dehydrogenase 1A1 (Homo sapiens), P00352 | Purified ALDH1A1, NADH fluorescence, propionaldehyde substrate | Potency, µM (highest dose often 75.3 µM), hits mostly inhibitors | 7.3% of 220,000 active | AID 1030, 2008
Target sequence (P00352 whole entry, looked up): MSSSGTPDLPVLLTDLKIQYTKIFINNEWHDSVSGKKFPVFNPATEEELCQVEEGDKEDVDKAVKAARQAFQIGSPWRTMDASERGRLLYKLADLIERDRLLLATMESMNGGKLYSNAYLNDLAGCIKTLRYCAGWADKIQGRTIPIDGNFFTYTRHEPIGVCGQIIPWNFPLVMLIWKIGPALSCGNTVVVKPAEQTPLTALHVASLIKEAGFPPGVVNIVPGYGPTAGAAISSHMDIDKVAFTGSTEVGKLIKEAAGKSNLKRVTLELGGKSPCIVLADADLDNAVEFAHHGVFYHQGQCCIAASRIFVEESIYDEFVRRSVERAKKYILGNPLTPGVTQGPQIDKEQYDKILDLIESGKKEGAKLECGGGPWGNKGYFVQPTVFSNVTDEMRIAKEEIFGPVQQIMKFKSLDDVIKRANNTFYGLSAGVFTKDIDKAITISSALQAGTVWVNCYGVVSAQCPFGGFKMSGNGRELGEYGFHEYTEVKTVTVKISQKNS
IMPase inh – qHTS Assay for Identifying the Cell-Membrane Permeable IMPase Inhibitors. inhibition (IP1 accumulation), % at 46.1 µM. AID 901, 2007. 120,000 tested, under 10 active. CHO-M1 cells, IP1 accumulation, HTRF TR-FRET ratio. Inositol monophosphatase 1 (Rattus norvegicus), P97697; active means well fitted curve in the direction sought with a large enough effect in the signal ratio, not every such curve was filed as active; inconclusive means small, poorly fitted or top-dose-only effect, or a change in a side signal; inactive means no such curve, though single readings can be large or run the other way; the % refers to the signal ratio;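 further: cells stimulated with carbachol in lithium chloride buffer; higher means more IMPase inhibition seen as more IP1 and lower FRET ratio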
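Measured: the HTRF emission ratio (665/620 nm) plus the 620 nm donor channel, each fitted to the Hill equation to give AC50. Cells were CHO-M1 given compounds up to 46 uM and a 30 min carbachol stimulation at 37C.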
Large screens that a line does not name were inactive; ! = a repeat was not active. Unless noted, the call rests on the fitted dose curve; in most records, active means well fitted inhibition curve with a large enough effect (not every such curve was filed as active); inconclusive means small, poorly fitted or top-dose-only effect, or another doubt; inactive means no such curve, though single readings can be large or run the other way.

NC(=O)c1c(N)sc2c1CCCCC2	HPGD inh inconclusive, ALDH1A1 block 14µM
CN(c1ccccc1)S(=O)(=O)c1ccc(NC(=O)c2cccs2)cc1	none (no result: HPGD inh, IMPase inh)
Cc1ccc2[nH]cc(C(=O)NCc3cccs3)c(=O)c2c1	ALDH1A1 block 16µM
CC(=O)Oc1ccc(C2(c3ccc(OC(C)=O)cc3)C(=O)Nc3ccccc32)cc1	none (no result: IMPase inh)
C=C1C(=O)O[C@@H]2[C@H]3O[C@]3(C)CCC=C(C)CC[C@@H]12	ALDH1A1 block 20µM
CCN(CC)c1ccc(/C=N/NS(=O)(=O)c2ccc(C)c([N+](=O)[O-])c2)cc1	ALDH1A1 block 20µM (no result: HPGD inh)
CCOC(=O)c1c(C)n(C)c2ccc(OC)c([N+](=O)[O-])c12	none (no result: HPGD inh, IMPase inh)
O=C(N1CCN(c2ccc(F)cc2)CC1)C1(c2cccs2)CCOCC1	none
COc1ccc(Br)cc1CNc1ccc2[nH]c(=O)[nH]c2c1	none (no result: HPGD inh, IMPase inh)
CCOc1ccc(OCc2cccc(C(=O)N3CCCCCC3)c2)cc1	ALDH1A1 block 35µM (no result: HPGD inh, IMPase inh)
CCCc1cc(C(=O)Nc2sc3c(c2C#N)CCC3)no1	HPGD inh 28µM, ALDH1A1 block 11µM
COc1ccc(NC(=O)Nc2sc(=S)n(C)c2C)cc1	ALDH1A1 block 15.8µM (no result: HPGD inh, IMPase inh)
Cc1cccc(CSCC(=O)NCc2ccc(S(N)(=O)=O)cc2)c1	none (no result: HPGD inh, IMPase inh)
COc1ccc(C2C(C(=O)Nc3cc(OC)c(OC)c(OC)c3)c3ccccc3C(=O)N2C)cc1OC (stereo not given)	none (no result: HPGD inh, IMPase inh)
Nc1n[nH]c(=S)n1/N=C1/C(=O)Nc2ccccc21	ALDH1A1 block 7.9µM (no result: HPGD inh, IMPase inh)
Cc1ccc(S(=O)(=O)c2c(C)cc(C)nc2N2CCCC2)cc1	none (no result: HPGD inh, IMPase inh)
O=C(CSc1ccc(-c2ccc(F)cc2)nn1)N1CCN(c2ccccc2)CC1	none
COc1ccccc1Oc1ncnc2c1oc1ccccc12	none (no result: HPGD inh, IMPase inh)
Cc1cccc(NNC(N)=S)c1C	ALDH1A1 block 13µM (no result: HPGD inh, IMPase inh)
CC(OC(=O)c1cc2sccc2n1C)C(=O)NCc1cccs1 (stereo not given)	HPGD inh inconclusive
CCc1cc2c(=O)c(-c3cnn(-c4ccccc4)c3)c(C)oc2cc1OCC(=O)Nc1ccc(F)c(F)c1	none (no result: IMPase inh)
N#CC1=C(N)NC(SCC(=O)c2ccc(Cl)cc2)=C(C#N)C12CCCC2	HPGD inh inconclusive, ALDH1A1 block 28µM
COc1cc(O)c(C)c(O)c1	none (no result: IMPase inh)
N#C/C(=C(/O)CCl)c1nc2ccccc2[nH]1	none (no result: HPGD inh, IMPase inh)
N#CC1=C2SCN(Cc3ccco3)CN2C(=O)CC1c1c(F)cccc1Cl (stereo not given)	HPGD inh 17.8µM, ALDH1A1 block 8.91µM
CC(=O)Nc1ccc(S(=O)(=O)N2CCN(C)CC2)cc1	none
O=C(NCc1ccccc1)c1ccccc1Br	none (no result: HPGD inh, IMPase inh)
Cc1ccc(O)c(-c2cc(C(=O)Nc3ccc(S(=O)(=O)Nc4nc(C)cc(C)n4)cc3)[nH]n2)c1	HPGD inh 0.89µM (no result: IMPase inh)
CCOc1ccc(C=NC23CN4CN(CN(C4)C2)C3)cc1	ALDH1A1 block 20µM
CN(C)CCNC(C(=O)Nc1cccc(C(F)(F)F)c1)c1ccccc1 (stereo not given)	none (no result: HPGD inh, IMPase inh)
Cc1ccc(S(=O)(=O)N2CCOCC2)cc1NC(=O)COC(=O)CNC(=O)c1ccc(Oc2ccccc2)cc1	none (no result: IMPase inh)
COc1ccccc1N1CCN(C2CC(=O)N(C)C2=O)CC1 (stereo not given)	none (no result: HPGD inh, IMPase inh)
COc1ccc(OC)c(-n2nnnc2SCC(=O)Nc2ccc(C(=O)N3CCCCC3)cc2)c1	HPGD inh 0.35µM, ALDH1A1 block 1.4µM
COC(=O)c1ccc2nc(NC(=O)COC(=O)CSc3nc(C)cc(C)n3)sc2c1	none (no result: IMPase inh)
O=C(CN1C(=O)CCC1=O)NCC12CC3CC(CC(C3)C1)C2	ALDH1A1 block 1.1µM, IMPase inh inconclusive
COc1cc(SC)ccc1C(=O)N1CCN(c2ccccc2OC)CC1	none (no result: HPGD inh, IMPase inh)
COc1cc(/C=N/Nc2nc(N3CCCC3)nc(N3CCCC3)n2)ccc1O	HPGD inh inconclusive
CCOCc1nnc(NC(=O)c2cc(C(=O)OC)cc([N+](=O)[O-])c2)s1	none (no result: HPGD inh, IMPase inh)
COc1cc(C(=O)NCCOc2cccc(C)c2)c(Br)c(OC)c1OC	none
O=C(O)C1(O)C[C@H](O)C(O)[C@@H](O)C1 (stereo not given in full)	none
CCc1ccc2oc(-c3ccc(NC(=O)c4cccc(Cl)c4Cl)cc3)nc2c1	none (no result: HPGD inh, ALDH1A1 block)
Cc1cc(C)nc(NS(=O)(=O)c2ccc(NC(=O)c3ccccc3O)cc2)n1	none (no result: HPGD inh, ALDH1A1 block)
CCc1cccc(C)c1NC(=O)CSc1nc2ccc(N3C(=O)c4ccccc4C3=O)cc2s1	none
COc1ccccc1NC(=O)CCC(=O)Nc1ccccc1OC	none
CCc1c(C)sc(NC(=O)C2CCCO2)c1C#N (stereo not given)	HPGD inh 28µM, ALDH1A1 block 16µM
O=Cc1ccc(Oc2ccc(F)cc2)nc1	ALDH1A1 block 16µM (no result: HPGD inh, IMPase inh)
COc1ccc(C(CC(=O)NCc2ccccc2)Sc2n[nH]c(-c3ccccc3)n2)cc1 (stereo not given)	HPGD inh 7.9µM
COc1ccc(NC(=O)CC2Nc3ccccc3NC2=O)cc1 (stereo not given)	none (no result: HPGD inh, ALDH1A1 block)
Cc1cc(-c2n[nH]c(=S)n2/N=C/c2cccs2)n[nH]1	HPGD inh inconclusive (no result: IMPase inh)
O=C(CSc1ccc(Cl)cc1)c1ccco1	HPGD inh 25µM, ALDH1A1 block 13µM
COc1ccc(-c2csc(NC(=S)NC(=O)c3cccs3)n2)cc1Br	none (no result: HPGD inh, IMPase inh)
CCCCOc1ccc(C(=O)CCN2CCOCC2)cc1	ALDH1A1 block 0.282µM (no result: HPGD inh, IMPase inh)
CC(NC1CCCC1)C(=O)Nc1ccccc1-c1ccccc1 (stereo not given)	ALDH1A1 block inconclusive
COCCOC(=O)/C(C#N)=C/c1cn(Cc2ccccc2)nc1-c1cccnc1	ALDH1A1 block 20µM (no result: HPGD inh, IMPase inh)
CCN(CC)C(=O)C(=O)N/N=C/c1ccc(F)cc1	none (no result: HPGD inh, IMPase inh)
COc1ccc(C(=O)c2ccccc2)cc1	none (no result: HPGD inh, IMPase inh)
Cc1ccc(C(=O)COC(=O)CNC(=O)COc2ccccc2C)cc1C	none
O=C(COC(=O)/C=C/c1cccc(Br)c1)NCCC1=CCCCC1	none (no result: IMPase inh)
CCOc1ccccc1CNC(=O)C1CCN(C(=O)c2sccc2-n2cccc2)CC1	ALDH1A1 block 0.63µM
CC(C)(C)c1ccc(C(=O)NCC(=O)OCC(=O)Nc2ccccc2[N+](=O)[O-])cc1	ALDH1A1 block 6.3µM (no result: IMPase inh)
CCOc1cc2c(cc1OCC)C(c1ccccc1)N(c1ccccc1)C(=O)C2 (stereo not given)	none (no result: IMPase inh)
Cc1ccc(-c2nnc3ccc(SCC(=O)N4CCCc5ccccc54)nn23)cc1	ALDH1A1 block inconclusive
CCn1c(C)cc(/C=C2\NC(=O)N(Cc3ccccc3)C2=O)c1C	ALDH1A1 block 8.91µM
CCN(CC)c1ccc(NC(=O)c2ccco2)cc1	none
COc1ccc(C(=O)CSc2nc(N)nc(SC)c2C#N)cc1	ALDH1A1 block inconclusive
N#CCc1ccc(Oc2ccc([N+](=O)[O-])cn2)cc1	none (no result: HPGD inh, IMPase inh)
Cc1nn(Cc2cccc(C(=O)Nc3ccn(Cc4ccccc4F)n3)c2)c(C)c1[N+](=O)[O-]	none
COc1ccc(N2CC(O)=C(c3nc(C)cs3)C2=N)cc1	ALDH1A1 block 20µM
Cc1cc(-c2ccccc2)nc(N(C)NC(=O)c2ccc(Cl)cc2)c1S(C)(=O)=O	none

Assay outcomes (PubChem)
